Experimental data published in the antibiotic and cytotoxicity screens of Wong et al. (2023).
The whole screen tested about 39,000 compounds, of which about 1,500 (3.8%) were called active. For the sample, actives were picked, then their nearest neighbours and some compounds at random.

System: HSkMC (human skeletal muscle cells)
Assay: cytotoxicity call (relative viability < 0.9)
Settings: 10 µM

Question: How did the cytotoxicity call turn out when `COc1ccc(S(=O)(=O)Nc2ccc3c(c2)C(=O)N([C@@H](C)CO)C[C@@H](C)[C@@H](CN(C)C(=O)Nc2ccccc2)OCCCC[C@@H](C)O3)cc1` was run?
Answer: inactive

Question: For `C[C@@H]1CCCCO[C@H](CN(C)C(=O)Nc2ccccc2)[C@@H](C)CN([C@@H](C)CO)C(=O)c2cc(NC(=O)Cc3ccccc3)ccc2O1`, which cytotoxicity call is on record?
Answer: inactive

Question: How did the cytotoxicity call turn out when `COc1ccc(C#Cc2ccc3c(c2)[C@@]2(C(=O)N3C(=O)N[C@@H](C)c3ccccc3)[C@H](c3ccc(OCCO)cc3)N3[C@H](c4ccccc4)[C@H](c4ccccc4)OC(=O)[C@H]3[C@@H]2C(=O)O)cc1` was run?
Answer: active

Question: How did the cytotoxicity call turn out when `C[C@H]1CN([C@@H](C)CO)C(=O)c2cccc(NC(=O)c3cnccn3)c2O[C@@H]1CN(C)S(=O)(=O)c1cccs1` was run?
Answer: inactive

Question: Which cytotoxicity call does the source give for `C[C@@H]1CCCCO[C@H](CN(C)C(=O)c2ccccc2)[C@@H](C)CN([C@@H](C)CO)C(=O)c2cc(NC(=O)Nc3ccc(F)cc3)ccc2O1` here?
Answer: inactive

Question: For `O=C(O)CNC(=O)c1[nH]nc2ccccc12`, which cytotoxicity call is on record?
Answer: inactive

Question: For `C[C@@H]1CN([C@H](C)CO)C(=O)c2cc(NS(=O)(=O)c3cn(C)cn3)ccc2O[C@@H]1CN(C)C(=O)Nc1ccc2c(c1)OCO2`, which cytotoxicity call is on record?
Answer: inactive

Question: `C[C@H]1CN([C@@H](C)CO)C(=O)Cc2cc(NC(=O)C3CCCCC3)ccc2O[C@@H]1CN(C)Cc1ccc(Cl)c(Cl)c1` was tested. Which cytotoxicity call did it give?
Answer: inactive

Question: For `CCCNC(=O)N1C[C@H](O)COC[C@@H]2O[C@@H](CC(=O)NCc3ccncn3)CC[C@H]21`, which cytotoxicity call is on record?
Answer: inactive

Question: How did the cytotoxicity call turn out when `CCc1nc2ccc(C(=O)NC3CCN(Cc4ccccc4)CC3)cn2c1N(C)Cc1cc2ccccc2s1` was run?
Answer: active

Question: `CC(C)(O)CC(=O)NCCn1ccc2ncnc(Nc3ccc(Oc4cccc(C(F)(F)F)c4)c(Cl)c3)c21` was tested. Which cytotoxicity call did it give?
Answer: inactive

Question: How did the cytotoxicity call turn out when `C[C@H](CO)N1C[C@H](C)[C@H](CN(C)C(=O)NC2CCCCC2)OCCCC[C@H](C)Oc2ccc(NC(=O)Nc3ccc4c(c3)OCO4)cc2C1=O` was run?
Answer: inactive

Question: With `C[C@@H]1CN([C@@H](C)CO)C(=O)c2c(c3ccccc3n2C)-c2ccccc2CO[C@H]1CN(C)Cc1ccc(C(F)(F)F)cc1` as the compound, how does the cytotoxicity call read?
Answer: active

Question: How did the cytotoxicity call turn out when `NC[C@@H](CO)Cc1ccsc1` was run?
Answer: inactive

Question: How did the cytotoxicity call turn out when `C[C@@H]1CN([C@@H](C)CO)C(=O)c2cc(NC(=O)Nc3ccc(C(F)(F)F)cc3)ccc2O[C@@H](C)CCCCO[C@H]1CN(C)Cc1ccc(C(F)(F)F)cc1` was run?
Answer: inactive

Question: How did the cytotoxicity call turn out when `Cc1noc(C)c1NC(=O)Nc1cccc2c1O[C@H](CN(C)Cc1ccc(C(F)(F)F)cc1)[C@H](C)CN([C@H](C)CO)C2=O` was run?
Answer: inactive

Question: For `CCC(=O)Nc1ccc(C)c(C)c1`, which cytotoxicity call is on record?
Answer: inactive

Question: How did the cytotoxicity call turn out when `C[C@H](CO)N1C[C@H](C)[C@H](CN(C)S(=O)(=O)c2ccc(Cl)cc2)Oc2c(NC(=O)Nc3ccc(C(F)(F)F)cc3)cccc2C1=O` was run?
Answer: inactive

Question: `Cc1noc(C)c1NC(=O)Nc1ccc2c(c1)C(=O)N([C@H](C)CO)C[C@H](C)[C@H](CN(C)C(=O)Nc1cccc3ccccc13)OCCCC[C@H](C)O2` was tested. Which cytotoxicity call did it give?
Answer: active

Question: With `COc1ccc(C(=O)O)c(O)c1OC` as the compound, how does the cytotoxicity call read?
Answer: inactive

Question: Which cytotoxicity call does the source give for `C=CC[C@H](CC(=O)N(CCO)Cc1ccccc1)C(=O)N[C@@H](COC(=O)[C@@H](CC=C)CC(=O)OC(C)(C)C)Cc1c[nH]c2ccccc12` here?
Answer: inactive

Question: Which cytotoxicity call does the source give for `C[C@H]1CN([C@@H](C)CO)C(=O)Cc2cc(NS(=O)(=O)c3ccccc3)ccc2O[C@H]1CN(C)Cc1ccc(-c2ccccc2)cc1` here?
Answer: active

Question: Which cytotoxicity call does the source give for `COc1ccc(S(=O)(=O)N(C)C[C@@H]2Oc3c(NC(=O)Nc4cccc5ccccc45)cccc3C(=O)N([C@@H](C)CO)C[C@H]2C)c(OC)c1` here?
Answer: active

Question: With `C[C@@H]1CN([C@@H](C)CO)C(=O)c2cc(N(C)C)ccc2O[C@@H](C)CCCCO[C@@H]1CN(C)C(=O)CCCN(C)C` as the compound, how does the cytotoxicity call read?
Answer: inactive

Question: `C=CCC[C@H](Cc1ccc(F)cc1)C(=O)OC[C@H](Cc1c[nH]c2ccccc12)NC(=O)[C@@H](CC=C)CC(=O)N(CCO)Cc1ccccc1` was tested. Which cytotoxicity call did it give?
Answer: active

Question: `C[C@@H]1CN([C@H](C)CO)C(=O)c2cc(NC(=O)Nc3ccc(C(F)(F)F)cc3)ccc2O[C@H]1CN(C)Cc1ccc2c(c1)OCO2` was tested. Which cytotoxicity call did it give?
Answer: inactive

Question: How did the cytotoxicity call turn out when `N#C[C@@H]1N[C@H](CO)[C@H]1c1ccccc1` was run?
Answer: inactive

Question: How did the cytotoxicity call turn out when `CN(CC(=O)O)C1CCCC1` was run?
Answer: inactive

Question: `Cc1csc(-c2nnc(Nc3ccc(Oc4ncccc4-c4ccnc(N)n4)cc3)c3ccccc23)c1` was tested. Which cytotoxicity call did it give?
Answer: active

Question: `COc1ccc(S(=O)(=O)Nc2ccc3c(c2)CC(=O)N([C@@H](C)CO)C[C@H](C)[C@@H](CN(C)S(=O)(=O)c2ccc(C)cc2)O3)cc1` was tested. Which cytotoxicity call did it give?
Answer: inactive

Question: Which cytotoxicity call does the source give for `CC(C)NC(=O)N(C)C[C@@H]1Oc2ccc(NS(=O)(=O)c3cn(C)cn3)cc2CC(=O)N([C@H](C)CO)C[C@H]1C` here?
Answer: inactive

Question: Which cytotoxicity call does the source give for `COCCOC(=O)N1C(=O)[C@@]2(c3cc(C#CC4=CCCCC4)ccc31)[C@H](c1ccccc1OCCO)N1[C@H](c3ccccc3)[C@H](c3ccccc3)OC(=O)[C@H]1[C@@H]2C(=O)N1CCc2cc(OC)c(OC)cc2C1` here?
Answer: inactive

Question: Which cytotoxicity call does the source give for `C[C@H](CO)N1C[C@H](C)[C@@H](CN(C)C(=O)C2CCC2)Oc2cc(C#Cc3ccncc3)ccc2S1(=O)=O` here?
Answer: inactive

Question: For `COc1ccc([C@H]2CC=CC[C@H](C)Oc3ccccc3C(=O)N(C)[C@@H](Cc3ccccc3)C(=O)N2)c(OC)c1`, which cytotoxicity call is on record?
Answer: inactive

Question: With `CN(C)/N=N/c1nc[nH]c1C(N)=O` as the compound, how does the cytotoxicity call read?
Answer: inactive

Question: `C[C@@H]1CN([C@H](C)CO)C(=O)Cc2cc(NC(=O)Nc3cccc4ccccc34)ccc2O[C@@H]1CN(C)Cc1ccncc1` was tested. Which cytotoxicity call did it give?
Answer: inactive

Question: Which cytotoxicity call does the source give for `COc1c(C)cccc1C(=O)N1CC[C@H](c2nn(CCN)c3ncccc23)C1` here?
Answer: inactive

Question: `C[C@@H]1CN([C@H](C)CO)C(=O)Cc2cc(NC(=O)Cc3cn(C)c4ccccc34)ccc2O[C@@H]1CN(C)Cc1ccc(-c2ccccc2)cc1` was tested. Which cytotoxicity call did it give?
Answer: inactive

Question: `Cn1cnc(S(=O)(=O)N[C@H]2CC[C@@H](CC(=O)N3CCN(c4ccccc4)CC3)O[C@H]2CO)c1` was tested. Which cytotoxicity call did it give?
Answer: inactive

Question: Which cytotoxicity call does the source give for `C[C@H]1CN([C@@H](C)CO)C(=O)c2c(c3ccccc3n2C)-c2ccccc2CO[C@H]1CN(C)Cc1ccc(C(F)(F)F)cc1` here?
Answer: inactive

Question: How did the cytotoxicity call turn out when `CCOCCOCCOc1oc(C(=O)NC2CCCCC2)c(-c2ccc(Cl)cc2)c1S(=O)(=O)c1ccc(Cl)cc1` was run?
Answer: inactive

Question: Which cytotoxicity call does the source give for `C[C@H]1CN([C@@H](C)CO)C(=O)CCCn2nncc2CO[C@@H]1CN(C)S(=O)(=O)c1ccc(-n2cccn2)cc1` here?
Answer: inactive

Question: Which cytotoxicity call does the source give for `C[C@H]1CN([C@@H](C)CO)C(=O)c2cc(NS(=O)(=O)c3ccc(F)cc3)ccc2O[C@@H]1CN(C)Cc1ccc(Cl)c(Cl)c1` here?
Answer: active

Question: How did the cytotoxicity call turn out when `Cc1noc(C)c1NC(=O)N[C@H]1CC[C@@H](CC(=O)N2CCN(C)CC2)O[C@@H]1CO` was run?
Answer: inactive

Question: `C[C@H]1CN([C@@H](C)CO)C(=O)c2cc(NC(=O)CCCCCC(=O)Nc3ccccc3N)ccc2O[C@H]1CN(C)Cc1ccc(-c2ccccc2)cc1` was tested. Which cytotoxicity call did it give?
Answer: inactive

Question: Which cytotoxicity call does the source give for `O=C(O)Cc1nnc(-c2ccncc2)[nH]1` here?
Answer: inactive

Question: How did the cytotoxicity call turn out when `C[C@@H]1CN([C@@H](C)CO)C(=O)Cc2cc(NC(=O)Nc3ccc(C(F)(F)F)cc3)ccc2O[C@@H]1CN(C)Cc1ccc(Cl)c(Cl)c1` was run?
Answer: active

Question: With `C[C@@H]1CCCCO[C@@H](CN(C)Cc2ccc(C(F)(F)F)cc2)[C@H](C)CN([C@@H](C)CO)C(=O)c2cc(N(C)C)ccc2O1` as the compound, how does the cytotoxicity call read?
Answer: inactive

Question: How did the cytotoxicity call turn out when `O=C(O)/C=C/C(=O)O` was run?
Answer: inactive

Question: For `Oc1ccc([C@@H]2C=CCC2)cc1`, which cytotoxicity call is on record?
Answer: inactive

Question: Which cytotoxicity call does the source give for `C[C@H](CO)N1C[C@H](C)[C@@H](CN(C)Cc2ccc(C(F)(F)F)cc2)Oc2ccc(NC(=O)Nc3cccc4ccccc34)cc2CC1=O` here?
Answer: inactive

Question: How did the cytotoxicity call turn out when `COc1ccc(NC(=O)Nc2ccc3c(c2)CC(=O)N([C@H](C)CO)C[C@H](C)[C@H](CN(C)Cc2ccc(C(F)(F)F)cc2)O3)cc1` was run?
Answer: inactive

Question: `COc1ccc(NC(=O)Nc2ccc3c(c2)C(=O)N([C@H](C)CO)C[C@@H](C)[C@H](CN(C)C(=O)Nc2cccc4ccccc24)O3)cc1` was tested. Which cytotoxicity call did it give?
Answer: inactive

Question: `C[C@H]1CN([C@@H](C)CO)C(=O)c2cc(NC(=O)Nc3ccc4c(c3)OCO4)ccc2O[C@@H]1CN(C)Cc1ccc(Cl)c(Cl)c1` was tested. Which cytotoxicity call did it give?
Answer: inactive

Question: `C[C@H](CO)N1C[C@H](C)[C@H](CN(C)Cc2ccc(-c3ccccc3)cc2)Oc2ccc(NC(=O)NC3CCCCC3)cc2CC1=O` was tested. Which cytotoxicity call did it give?
Answer: inactive

Question: With `Cc1noc(C)c1NC(=O)N(C)C[C@@H]1OCCCC[C@@H](C)Oc2ccc(NC(=O)CCCCCC(=O)Nc3ccccc3N)cc2C(=O)N([C@H](C)CO)C[C@@H]1C` as the compound, how does the cytotoxicity call read?
Answer: inactive

Question: How did the cytotoxicity call turn out when `Cc1ccc(S[C@]2(C(=O)NC(C)C)CC(=O)N(C3CCCCC3)[C@@H]2c2ccc(CO)cc2I)cc1` was run?
Answer: inactive

Question: How did the cytotoxicity call turn out when `CN(C)c1ccc2nc3ccc(N(C)C)cc3[s+]c2c1.O.[Cl-]` was run?
Answer: active

Question: `COc1ccc(S(=O)(=O)N(C)C[C@H]2Oc3ccc(N(C)C)cc3C(=O)N([C@@H](C)CO)C[C@@H]2C)cc1` was tested. Which cytotoxicity call did it give?
Answer: inactive

Question: With `CC(=O)NCC(=O)N1CCC2(CC1)CN(c1cnn(C)c1)C(=O)CO2` as the compound, how does the cytotoxicity call read?
Answer: inactive
